Test results reported in ChEMBL document CHEMBL3988442, “University of Dundee, Small-Polar-MMV Screening Library” (2021).
Among all 48,000 compounds or so, about 13,000 (27%) showed an effect of 50% or more. Some of the results follow.

System: Wolbachia pipientis
Test: Anti-Wolbachia Cell-Based Screen
Format: functional
Parameters: scale not given: in the data most compounds retested in dose-response had high values
Details: 5 µM

In order of falling “Percent Effect” value:
1. CC(=O)N1CCOC(c2cncc(CCC(N)=O)n2)C1 (stereo not given)  132.1%
2. CC(=O)N1CCOC(c2cncc(CCC(=O)N(C)C)n2)C1 (stereo not given)  131.5%
3. CCS(=O)(=O)N1CCC(n2nc(-c3cc(C)oc3C)ccc2=O)CC1  128.2%
4. Cc1cc(-c2ccc(=O)n(C3CCN(S(C)(=O)=O)CC3)n2)c(C)o1  123.5%
5. CCCS(=O)(=O)N1CCC(n2nc(-c3cc(C)oc3C)ccc2=O)CC1  123.5%
6. CN1CCOC(c2cncc(CCC(N)=O)n2)C1 (stereo not given)  120.9%
7. CN1CCOC(c2cncc(CCC(=O)N(C)C)n2)C1 (stereo not given)  119.8%
8. Cc1cc(C(=O)NC2CCc3c(ccc(=O)n3CC3CC3)C2)no1 (stereo not given)  117.2%
9. O=C(C1CC(F)(F)C1)N1C[C@@H]2CN(CC3CC3)CCO[C@@H]2C1.O=C(O)C(F)(F)F  110.9%
10. N#Cc1cccc(C(=O)NC2CCc3c(ccc(=O)n3CC3CC3)C2)c1 (stereo not given)  110.8%
11. Cc1cc(C(=O)NC2CCc3c(ccc(=O)n3CC(C)C)C2)no1 (stereo not given)  105.4%
12. COc1ccc(C(=O)N2CCN(CCO)CC2)c(F)c1  102.7%
13. O=C(C1CC(F)(F)C1)N1C[C@@H]2CN(Cc3ccoc3)CCO[C@@H]2C1  97.76%
14. O=C(C1CC(F)(F)C1)N1C[C@@H]2CN(CC3CCCC3)CCO[C@@H]2C1.O=C(O)C(F)(F)F  97.34%
15. Cc1cc(-c2ccc(=O)n(C3CCN(S(=O)(=O)N(C)C)CC3)n2)c(C)o1  95.62%
16. Cc1cc(C(=O)NC2CCc3c(ccc(=O)n3CCN(C)C)C2)no1 (stereo not given)  93.45%
17. O=C(N1CCCC1)N1C[C@@H]2CN(Cc3ccoc3)CCO[C@@H]2C1  26.69%
18. NC(=O)CC1CCN(S(=O)(=O)c2cnn(-c3ccccc3)c2)CC1  23.91%
19. Cc1ccc(C(C)NC(=O)N2CCN(S(C)(=O)=O)CC2)o1 (stereo not given)  16.96%
20. Cc1nn(CCC#N)c(C)c1CCC(=O)N(C)C.Cl  11.54%
21. O=C(C1CC(F)(F)C1)N1C[C@@H]2CN(Cc3ccsc3)CCO[C@@H]2C1.O=C(O)C(F)(F)F  8.794%
22. CCN(CC)C(=O)CNS(=O)(=O)c1cc(Br)ccc1F  7.808%
23. O=C(O)C(F)(F)F.O=C(O)C(F)(F)F.c1nc2n(c1CN1CCCCC1)CCN(C1CCOC1)CC2 (stereo not given)  7.057%
24. Cc1cc(-c2n[nH]c3c2CN(S(=O)(=O)c2ccsc2)CC3)c(C)o1  6.081%
25. CSCC(C)(O)CNc1cccc(F)c1C(C)=O (stereo not given)  5.644%
26. CCC(CC)CN1CCC2(CCC(=O)N2OCc2ccccc2F)CC1  5.285%
27. CC(=O)N[C@@H]1Cc2ccccc2[C@H]1Nc1ccncn1  4.323%
28. CCCS(=O)(=O)N1CCC(NC(=O)c2cc(C)c(CC)s2)CC1  4.17%
29. CCN1CCO[C@@H]2CN(C(=O)COC3CCCC3)C[C@@H]2C1.O=C(O)C(F)(F)F  2.686%
30. O=C(O)C(F)(F)F.O=C(c1cocn1)N1C[C@@H]2CN(CC3CC3)CCO[C@@H]2C1  1.689%
31. CCC(C#N)NC(=O)COC1CCCCC1 (stereo not given)  0.5871%
32. Cc1cnn(CCC(=O)N2CCOC(c3nc(C(C)(C)C)n[nH]3)C2)c1 (stereo not given)  0.508%
33. CCC1CCCCN1S(=O)(=O)c1c(N)noc1C (stereo not given)  0.4068%
34. CC(C)(C)c1n[nH]c(C2CN(C(=O)CCc3cscn3)CCO2)n1 (stereo not given)  -3.136%
35. Cn1c(SCC(O)COCc2ccc(Cl)cc2)nnc1C1CC1 (stereo not given)  -3.183%
36. CCCS(=O)(=O)N1CCC(c2ccc(OC)cc2)CC1  -3.773%
37. CNC(=O)C(C)CN(C)C(=O)Nc1ccc(F)c(-n2cccc2)c1 (stereo not given)  -4.138%
38. Cc1cc2cc(CNC3CCN(S(C)(=O)=O)CC3)oc2cc1C  -4.149%
39. Cc1nc(CNC(C(=O)N2CCOCC2)c2ccccc2)cs1 (stereo not given)  -4.254%
40. CC(C)n1ccc(=O)nc1SC1CCN(c2ccccc2F)C1=O (stereo not given)  -4.763%
41. CCS(=O)(=O)CC(=O)NC1(c2ccc(Cl)c(Cl)c2)CC1  -4.937%
42. Cc1cn2c(CN(C)C(=O)c3nccnc3N)c(C)nc2s1  -5.585%
43. CN(C)S(=O)(=O)N1CCC(C(O)c2ccc(Cl)cc2)CC1 (stereo not given)  -7.887%
44. Cc1cnc(C(=O)N2C[C@@H]3CN(CC4CCCC4)CCO[C@@H]3C2)cn1.O=C(O)C(F)(F)F  -8.351%
45. Cn1cc(CC(=O)N2CCOC(c3nc(C(C)(C)C)n[nH]3)C2)cn1 (stereo not given)  -9.292%
46. O=C(CC1CCCC1)N1C[C@@H]2CN(Cc3ccoc3)CCO[C@@H]2C1  -9.792%
47. CC(=O)N1CCOC[C@H](OCC(=O)N(C)C)C1  -10.39%
48. Cc1nc2cc(F)cc(C(=O)N3CCN(CCO)CC3)c2nc1C  -10.5%
49. CC(C)(C(=O)NCC(N)=O)c1ccccc1F  -10.57%
50. COc1c(C2CCCN2c2ncnc3c2CCC3)c(C)nn1C (stereo not given)  -10.62%
51. CCS(=O)(=O)N1CCC(c2nnc(C3CC3)o2)CC1  -10.63%
52. OC[C@H]1CCN(Cc2ccc3ccccc3n2)C[C@@H]1O  -11.71%
53. CN(C)S(=O)(=O)N1CCC(Oc2ccc(C#N)cc2)CC1  -11.9%
54. COCCN(C)CCN1CC2(CCN(C3CCSC3)CC2)OC1=O (stereo not given)  -12.17%
55. O=C(c1ccc(-c2cccs2)cc1F)N1CCN(CCO)CC1  -12.79%
56. CC(C)Cn1c2c(ccc1=O)CC(NC(=O)c1ccsc1)CC2 (stereo not given)  -16.59%
57. O=C(CC1CC1)NC1CCc2c(ccc(=O)n2CC2CC2)C1 (stereo not given)  -16.88%
58. Nc1nccc(N[C@H]2CN(CC(=O)NC3CCCCC3)C[C@@H]2C2CC2)n1  -21.82%
59. CC(=O)NCC(=O)NC1CCc2c(ccc(=O)n2CC2CC2)C1 (stereo not given)  -21.87%
60. CC(C)Cn1c2c(ccc1=O)CC(N)CC2 (stereo not given)  -23.17%
61. NC(=O)CCn1ccc(NC(=O)c2ccc(OCC3CC3)cc2)n1  -25.96%
62. Cc1cc(C(=O)N[C@H]2CC[C@@]3(CCC(=O)N3C)CC2)no1  -27.57%
63. COc1cc(F)ccc1-c1cc(CO)ccn1  -29.15%
64. CCCc1n[nH]c(C2CN(CC(=O)N(C)Cc3ccco3)CCO2)n1 (stereo not given)  -31.39%
65. O=C(NC1CCc2c(ccc(=O)n2CC2CC2)C1)c1cscn1 (stereo not given)  -44.11%
